The full list was thinned out, with hits kept by preference.
CBX7 inh = blocks human CBX7 binding to H3K27me3 peptide; 1.1% of 66,000 active; AID 1224903; O95931; AlphaScreen His6-CBX7 / biotin-H3K27me3 peptide binding; hits give low values; normalised signal (fraction of DMSO) (no concentration beside the values); in the data active = normalised signal below about 0.5
Target sequence (O95931 whole entry, looked up): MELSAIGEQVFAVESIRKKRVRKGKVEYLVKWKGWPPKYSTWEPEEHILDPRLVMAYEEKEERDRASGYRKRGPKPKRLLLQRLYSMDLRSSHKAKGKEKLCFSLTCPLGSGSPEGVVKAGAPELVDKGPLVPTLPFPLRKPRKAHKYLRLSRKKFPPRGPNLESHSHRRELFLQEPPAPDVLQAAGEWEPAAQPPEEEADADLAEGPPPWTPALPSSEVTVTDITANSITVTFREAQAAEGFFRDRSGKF
* hit, by the source's call; ! = a repeat was not active.

SMILES	CBX7 inh
O=C(O)c1ccc2c(c1)NC(=O)C(CSCc1cccc(F)c1)N2 (stereo unspecified)	1.49
CCc1nnc(NC(=O)c2ccc(S(=O)(=O)N3CCCC(C)C3)cc2)o1 (stereo unspecified)	0.638
Cc1ccc(C(=O)CC2(O)C(=O)Nc3ccc(Cl)cc32)cc1 (stereo unspecified)	1.03
COc1ccc(-c2nnc(NC(=O)c3ccc(S(=O)(=O)N(C)Cc4ccccc4)cc3)o2)cc1	0.00785*
CCn1c2c(c3cc(C4CCCCC4)ccc31)CCCC2O (stereo unspecified)	0.47*
CCc1nnc(NC(=O)c2ccc(S(=O)(=O)N3CCCCCC3)cc2)o1	0.043*
COc1ccccc1N1CCN(c2ncnc3ccccc23)CC1	1.03
CCOC(=O)N1CCN(C(=O)C2CCN(C(=O)c3cc4sccc4n3CC)CC2)CC1	0.917
Fc1ccc(C(c2ccccc2)N2CCN(CCCc3c[nH]c4ccccc34)CC2)cc1 (stereo unspecified)	0.512
CC(C)C(=O)NC(c1cccs1)c1cc(Cl)c2cccnc2c1O (stereo unspecified)	0.636
O=C(Nc1nnc(-c2ccc(Cl)s2)o1)c1ccc(S(=O)(=O)N2CCCCC2)cc1	0.159*
O=C(Nc1nc(-c2ccncc2)cs1)c1ccc(S(=O)(=O)N2CCCc3ccccc32)cc1	0.863
CC(C)c1ccc(OCC(=O)N(Cc2ccc(Cl)cc2)C2CCS(=O)(=O)C2)cc1 (stereo unspecified)	0.926
COc1cc(OC)c(NC2c3ccccc3C(=O)N2c2ccc(C)cn2)cc1Cl (stereo unspecified)	0.414*
c1cc2c(cc1Nc1nc3nonc3nc1Nc1ccc3c(c1)OCO3)OCO2	0.37*
Cc1cccc(NC(=O)C2CCCN(S(=O)(=O)c3c(C)noc3/C=C/c3cccs3)C2)n1 (stereo unspecified)	1.01
COc1ccc(NC(=O)C(NS(=O)(=O)c2ccc3nc(C)sc3c2)C(C)C)c(OC)c1 (stereo unspecified)	0.992
CCOC(=O)CNC(=O)c1cc2c(n(-c3ccccc3)c1=O)CCCC2=O	0.933
COc1ccc(C(=O)NCCc2cc3ccc(C)cc3[nH]c2=O)cc1OC	0.898
CCOC(=O)c1cnc2c(C)cc(C)cc2c1Nc1ccc(N(C)C)cc1	0.326*
O=C(COc1nsnc1N1CCOCC1)Nc1cccc(C(F)(F)F)c1	1.04
Fc1cccc(Nc2nc3nonc3nc2Nc2cccc(F)c2)c1	1.04
CCOC(=O)CCCCC(=O)c1[nH]c(=O)[nH]c1CSc1nnc2c(n1)[nH]c1ccccc12	0.423*
COc1ccc(OC)c(NC2c3ccccc3C(=O)N2c2ccccn2)c1 (stereo unspecified)	0.722
CCOC(=O)c1cnc2ccc(C)cc2c1Nc1ccc(C)cc1	1.06
SMILES	CBX7 inh
CCOC(=O)c1cnc2c(C(F)(F)F)cccc2c1Nc1ccc(NC(C)=O)cc1	0.863
CCC(C(=O)Nc1cccc(OC)c1)n1c(SCc2cccc(F)c2)nc2ccncc21 (stereo unspecified)	0.983
O=C(Nc1nnc(COc2ccc(F)cc2)s1)C1CCCCC1	0.99
Cc1ccc(C(c2ccccc2)N2CCN(CCCc3c[nH]c4ccccc34)CC2)cc1 (stereo unspecified)	0.488*
CCOc1ccccc1NC(=O)c1cn(-c2ccc(C)c(C)c2)c(=O)c2ccccc12	1.01
COc1ccc(NC(=O)[C@H](CSCc2ccccc2)N2Cc3ccccc3C2=O)cc1Cl	0.87
Cc1nc2cc(-c3ccc(Cl)cc3)nn2c(C)c1CCC(=O)NC(C)c1cccs1 (stereo unspecified)	0.983
Cc1cccc(NC(=O)c2sc3ncn(CC(=O)N4CCC(C)CC4)c(=O)c3c2C)n1	1.05
COc1cc(-c2cc(C(N)=O)on2)cc(OC)c1OC	0.991
Cc1ccc2cc(CCNC(=O)c3cccc(Cl)c3)c(=O)[nH]c2c1	0.945
O=C(Nc1c2c(nc3c1CCC3)CCCC2)c1ccccn1	0.14*
CC1CCN(c2nc3nonc3nc2Nc2ccc3c(c2)OCO3)CC1	0.945
Cc1ccccc1Nc1nc(-c2c(C)nc3sccn23)cs1	0.405*!
O=C(CCc1nc2sc3c(c2c(=O)[nH]1)CCCC3)NCc1ccccn1	0.341*
O=C(Nc1ccc(F)cc1Cl)c1cn(-c2ccc(F)cc2F)c(=O)c2ccccc12	0.989
Cc1nnc(NC(=O)c2ccc(S(=O)(=O)N3CCCC3)cc2)o1	0.0237*
CCOC(=O)c1oc2ccccc2c1NC(=O)c1ccc(S(=O)(=O)N(C)C2CCCCC2)cc1	1.09
CC(C)Oc1ccccc1NC(=O)Nc1ccc(Br)cc1	0.826
Cc1nc2ncnn2c(C)c1CCC(=O)Nc1ccc(Br)cc1	1.03
O=C(CN1C(=O)CSc2ccccc21)NCCCN1CCOCC1	0.982
O=C(Nc1nnc(C2CC2)o1)c1ccc(S(=O)(=O)N2CCCc3ccccc32)cc1	0.694
CCc1nnc(NC(=O)c2ccc(S(=O)(=O)N3CCCCC3)cc2)o1	0.1*
O=C(NCc1ccccc1)C(O)(c1ccc(Cl)cc1)c1ccc(Cl)cc1	1.02
Nc1nonc1-n1nnc(C(=O)O)c1CSc1nc2ccccc2o1	0.0178*
COc1ccc(S(=O)(=O)NCCc2c(C)[nH]c3ccc(C)cc23)cc1OC	0.631
SMILES	CBX7 inh
COc1ccc(NC(=O)c2c(NCc3sccc3C)sc3c2CCCCC3)c(OC)c1	0.52
O=C(NCc1ccc(Cl)cc1)c1ccc(Cn2c(=O)[nH]c3ccccc3c2=O)cc1	0.845
Cc1ccc(S(=O)(=O)c2nc(-c3ccccc3F)oc2N2CCCCC2)cc1	0.483*
O=C(CN1C(=O)CC(c2ccccc2)Sc2ccccc21)Nc1ccc2c(c1)OCO2 (stereo unspecified)	0.901
COc1ccc(C(NC(=O)CCc2ccccc2)c2ccc3cccnc3c2O)cc1 (stereo unspecified)	0.082*
Cc1nc2c(C(=O)O)cnn2c(C)c1Cc1ccccc1Br	1
O=C(NCc1ccccc1Cl)c1ccc2c(=O)n(CCc3ccccc3)c(=O)[nH]c2c1	0.981
CCOC(=O)c1cnc2c(C)cccc2c1Nc1ccc(F)cc1	1.29
Cc1ccc(CNc2ccc3c(c2)ncn3C)cc1	0.651
CN(Cc1ccccc1)C(=O)COc1ccc2c(c1)C(=O)CC(C)(C)O2	0.96
Brc1ccc(OCc2ccccc2)c2ncccc12	1.03
CCC(=O)Nc1nc(C)c(-c2csc(Nc3ccccn3)n2)s1	0.879
CCc1ccccc1N(C)S(=O)(=O)c1ccc2[nH]cc(C(=O)NC(C)CC)c(=O)c2c1 (stereo unspecified)	1.02
CCN(CC)c1nc(C)nc2sc(C(=O)Nc3ccc(OC)cc3OC)c(C)c12	1.01
Cc1cc(N2CCC(C(=O)NC3CCCC3)CC2)n2nc(C)c(-c3ccc(Cl)cc3)c2n1	1.04
CC(=O)NCCNC(=O)CCc1nc2sc3c(c2c(=O)[nH]1)CCCC3	1.07
Cc1ccc(-n2cc(C(=O)Nc3cc(F)ccc3C)c3ccccc3c2=O)cc1C	1
Cc1c(C(=O)Nc2ccc(F)cc2)oc2ccc(S(=O)(=O)N(C)C3CCCCC3)cc12	1.05
COC(=O)c1cn(-c2ccccc2)nc1-c1ccc(F)cc1	1.02
COc1ccccc1-c1nnc(NC(=O)c2ccc(S(=O)(=O)N3CCCC(C)C3)cc2)o1 (stereo unspecified)	0.823
O=C(NCc1cccs1)c1cc(-c2ccc(Cl)c(Cl)c2)on1	0.973
CC(C)OCCCNC(=O)c1ccc2c(c1)N(Cc1cccc(Cl)c1)C(=O)c1ccccc1S2	0.631
O=C1CC(NCCc2ccccc2F)C(=O)N1c1ccc(Br)cc1 (stereo unspecified)	0.935
COc1ccc(OC)c(Nc2nc(-c3sc(C)nc3C)cs2)c1	0.84
Clc1ccc(C(c2ccc(Cl)cc2)N2CCN(CCCc3c[nH]c4ccccc34)CC2)cc1	0.597
CCOc1ccc(-n2c(Cc3cc(=O)[nH]c(=O)[nH]3)nnc2SCc2cccc(C)c2)cc1	0.947

Screening data (PubChem)
